Screens from PubChem BioAssay.
Jurkat NFkB inh: inhibitors of induced NF-kB luciferase reporter, primary screen, TCR NF-kB activation inhibitor project, cell-based, luminescence, uHTS | Jurkat, PMA/ionomycin-induced NF-kB luciferase reporter | inhibition, % at 4 µM | 0.53% of 330,000 active | AID 435003, 2010; in the data active = inhibition above about 50%
KLF5 inh: KLF5 expression inhibitors, primary screen, DLD-1 cells, luminescence. 0.23% of 290,000 active. inhibition, % at 5 µM. DLD-1 KLF5 promoter-luciferase reporter;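 active = inhibition above a per-plate limit of that plate's mean compound inhibition plus 3 SD, cut at about 60% in these data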;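 note: higher means less KLF5 promoter-driven luciferase light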
697 NFkB inh: inhibitors of PMA/ionomycin-induced NF-kB reporter, 697 cells, primary screen, B-cell NF-kB inhibitor project, cell-based, luminescence, uHTS; 697 B-cell NF-kB luciferase reporter, 16 h; inhibition, % at 4 µM; 0.33% of 330,000 active; AID 435022, 2010; in the data active = inhibition above about 35%
Gli-Sufu block: Gli-Sufu pathway antagonists, primary screen, luciferase luminescence, Sufu-KO-LIGHT cells, uHTS | Sufu-KO-LIGHT fibroblasts, Gli luciferase reporter luminescence | inhibition, % at 5 µM | 0.74% of 340,000 active | AID 588413, 2011;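 active = inhibition above about 55%, limit read from the data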
aSyn 5UTR inh: MLPCN primary screen, SNCA 5' untranslated region | alpha-synuclein 5'UTR reporter, inhibitor activity | inhibition, % (tested at 7.5 µM) | 0.82% of 300,000 active; in the data active = inhibition above about 60%;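 note: H4 neuroglioblastoma cells stably carrying SNCA 5'UTR luciferase fusion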
Mdm2 MdmX PPI: inhibitors of human Mdm2-MdmX association, primary screen, cell-based, luminescence, split luciferase, SaOS-2, uHTS | Protein Mdm4 (Homo sapiens) + E3 ubiquitin-protein ligase Mdm2 (Homo sapiens), … | SaOS-2 split-luciferase Mdm2/MdmX complementation | inhibition, % at 8 µM | 3% of 330,000 active | AID 485346, 2010;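 active = inhibition of at least 50% at 8 µM in the primary screen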
Target sequence (O15151 whole entry, looked up): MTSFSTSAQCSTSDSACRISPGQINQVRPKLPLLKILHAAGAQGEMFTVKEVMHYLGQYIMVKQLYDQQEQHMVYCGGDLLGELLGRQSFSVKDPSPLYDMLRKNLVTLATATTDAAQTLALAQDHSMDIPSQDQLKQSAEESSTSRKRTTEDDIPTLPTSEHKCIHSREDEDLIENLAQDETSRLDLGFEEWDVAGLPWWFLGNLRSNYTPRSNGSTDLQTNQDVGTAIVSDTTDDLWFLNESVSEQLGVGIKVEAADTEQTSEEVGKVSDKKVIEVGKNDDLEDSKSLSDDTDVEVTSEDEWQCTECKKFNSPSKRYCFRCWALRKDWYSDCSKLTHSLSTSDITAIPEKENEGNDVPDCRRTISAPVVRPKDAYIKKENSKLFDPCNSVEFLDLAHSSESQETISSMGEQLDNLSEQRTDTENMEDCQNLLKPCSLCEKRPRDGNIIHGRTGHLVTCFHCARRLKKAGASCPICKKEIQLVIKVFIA
Target sequence (Q00987 whole entry, looked up): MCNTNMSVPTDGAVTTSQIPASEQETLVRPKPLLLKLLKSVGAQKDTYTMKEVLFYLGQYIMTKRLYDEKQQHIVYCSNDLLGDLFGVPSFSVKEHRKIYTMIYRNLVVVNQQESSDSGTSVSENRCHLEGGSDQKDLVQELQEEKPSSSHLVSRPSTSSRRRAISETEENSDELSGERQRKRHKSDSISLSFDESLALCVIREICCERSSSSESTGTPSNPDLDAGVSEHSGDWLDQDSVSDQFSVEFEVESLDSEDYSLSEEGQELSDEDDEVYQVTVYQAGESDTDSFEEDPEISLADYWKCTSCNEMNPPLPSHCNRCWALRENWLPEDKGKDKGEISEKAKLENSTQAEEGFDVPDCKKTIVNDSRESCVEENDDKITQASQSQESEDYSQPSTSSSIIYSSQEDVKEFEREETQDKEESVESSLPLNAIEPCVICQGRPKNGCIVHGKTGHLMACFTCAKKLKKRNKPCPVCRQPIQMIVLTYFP
Each line names hits and unclear results; the compound was inactive in the other large screens. This is a sample that favours compounds with a hit; in the whole collection about 4.1% have one here.

Cc1ccc(C(=O)c2cc([N+](=O)[O-])ccc2N2CCOCC2)cc1	aSyn 5UTR inh 92.2 (no result: Jurkat NFkB inh, 697 NFkB inh, Mdm2 MdmX PPI)
NNC(=O)c1cc(S(=O)(=O)N2CCOCC2)c[nH]1	none (no result: KLF5 inh, aSyn 5UTR inh)
Cc1cc[n+](C2=C([O-])c3ccccc3C(=O)/C2=N\S(=O)(=O)c2cccs2)cc1C	aSyn 5UTR inh 74
CCN(CC)c1nc(Nc2ccc(Cl)cc2)nc(OCC#N)n1	aSyn 5UTR inh 70
CC1C(=O)N2CCCc3cc(NC(=O)C4CC4)cc1c32 (stereo not given)	none (no result: KLF5 inh)
Cc1c(Br)c(O)c(Br)c(O)c1/C=N/n1c(-c2ccccc2)n[nH]c1=S	aSyn 5UTR inh 62
CC(C(=O)Nc1cccc(C#N)c1)N(C)CCOc1ccccc1 (stereo not given)	none
c1ccc(-c2ncc3c(ccc4ccccc43)n2)cc1	aSyn 5UTR inh 68.1
O=C(N/N=C/c1ccsc1)c1ccccn1	none
CN(C)c1ccc(/C=C/c2ccc3c4ccccc4ccc3[n+]2-c2ccccc2)cc1	Gli-Sufu block 92 (no result: Jurkat NFkB inh, 697 NFkB inh, aSyn 5UTR inh, Mdm2 MdmX PPI)
O=c1cc(CNc2cc(C(F)(F)F)cc(C(F)(F)F)c2)nc2sccn12	aSyn 5UTR inh 65
CCC1CC(C(=O)Nc2ccccc2)C(=O)O1 (stereo not given)	none (no result: KLF5 inh)
O=C1[C@@H]2Cc3c([nH]c4ccccc34)C(c3ccccc3)N2C(=O)CN1C1CC1 (stereo not given in full)	none
Cc1nc(C(=O)NNC(=O)c2c(-c3c(Cl)cccc3Cl)noc2C)cs1	aSyn 5UTR inh 62.7
C(=N\N=C\c1ccccn1)/c1ccccn1	none
CCN1CCN(c2ccc(S(=O)(=O)N3CCOCC3)cc2NC(=O)C(C)Oc2ccc(Cl)cc2)CC1 (stereo not given)	none (no result: KLF5 inh)
O=C(C=Cc1ccccc1)c1cc(Br)ccc1O	none (no result: Jurkat NFkB inh, KLF5 inh, 697 NFkB inh, aSyn 5UTR inh, Mdm2 MdmX PPI)
Cc1ccc(-c2cc(-c3ccccc3)no2)c(O)c1	none (no result: Jurkat NFkB inh, 697 NFkB inh, Mdm2 MdmX PPI)
Cc1cc(NC(=O)C(C)SCC(=O)OCC(=O)N(Cc2ccccc2)C(C)(C)C)no1 (stereo not given)	none
COc1ccc(C(=O)Nc2ccc3[nH]ccc3c2)cc1	aSyn 5UTR inh 66.4 (no result: KLF5 inh)
S=C(NN=Cc1ccccn1)N(Cc1ccccn1)Cc1ccccn1	Gli-Sufu block 82 (no result: Jurkat NFkB inh, KLF5 inh, 697 NFkB inh, aSyn 5UTR inh, Mdm2 MdmX PPI)
CC(C)c1ccc(N2C(=NC(=O)C3CC3)SC3CS(=O)(=O)CC32)cc1 (stereo not given)	none
O=c1[nH]c(-c2ccc(F)cc2)nc2c1sc(=S)n2-c1ccccc1	none
COc1ccccc1-c1nnc2sc(-c3cc4ccccc4o3)nn12	aSyn 5UTR inh 76
CC1CC(C)CN(CCCNC(=O)CN2C(=O)COc3ccc(S(=O)(=O)N4CCOCC4)cc32)C1 (stereo not given)	none
COc1nc(NCCc2ccc(OC)c(OC)c2)nc(OC)n1	none
C=CCOC(=O)C1=C(C)NC(C)=C(C(=O)OCC=C)C1c1cn(-c2ccccc2)nc1-c1ccco1	none
O=C(N[C@H]1C/C=C\C[C@H](CC(=O)N(CCO)Cc2ccccc2)C(=O)N[C@@H](c2ccccc2)COC1=O)OCC1c2ccccc2-c2ccccc21	Gli-Sufu block 66 (no result: KLF5 inh, aSyn 5UTR inh)
Cc1ccc(/C=N/NC(=O)c2nnn(-c3nonc3N)c2-c2cccs2)cc1	aSyn 5UTR inh 69
CSc1nc(SCC(N)=O)c2c3c(sc2n1)CN(C)CC3	Gli-Sufu block 99
O=C(C1=NN[C@@H]2C(=O)N(c3cccc(C(F)(F)F)c3)C(=O)[C@H]12)c1cnccn1	none
COc1cc(C(=O)NNC(=O)Nc2ccc([N+](=O)[O-])cc2)cc(OC)c1OC	none
Cc1ccc(-n2cc(CN3CCC(O)(c4ccccn4)CC3)c(-c3ccc(F)cc3)n2)cc1	none
Cc1ccc2c(Cl)cc(Cl)c(O)c2n1	Gli-Sufu block 59 (no result: Jurkat NFkB inh, KLF5 inh, 697 NFkB inh, aSyn 5UTR inh, Mdm2 MdmX PPI)
Cc1cc(C)n(-c2nc(Nc3ccccc3)nc(-n3nc(C)cc3C)n2)n1	none
COc1cccc(/C=N/NC(=O)c2cc3cc([N+](=O)[O-])ccc3s2)c1O	Gli-Sufu block 76.9, aSyn 5UTR inh 107.0 (no result: Jurkat NFkB inh, 697 NFkB inh, Mdm2 MdmX PPI)
C=CS(=O)(=O)N(Cc1ccccc1)[C@H](CO)CC(C)C	none (no result: Jurkat NFkB inh, KLF5 inh, 697 NFkB inh, aSyn 5UTR inh, Mdm2 MdmX PPI)
O=C1NCCc2c1[nH]c1ccc([N+](=O)[O-])cc21	aSyn 5UTR inh 70
[O-][n+]1c2c(nc3c1-c1ccccc1C3O)CCCC2 (stereo not given)	none (no result: Gli-Sufu block)
